Screening results as filed in PubChem.
Only some compounds are listed: those with a hit (about 0.9% of all), similar ones and a draw of the others.
TAR Tat displ: TAR RNA-Tat peptide displacers, HIV-1, primary screen, biochemical, FRET, FAM/TAMRA-labeled Tat; HIV-1 TAR RNA, Tat peptide displacement FRET; stronger effect = higher value; AID 1259389, 2018; z-score (test concentration not listed); 100,000 tested, 0.6% active; active = z-score of 3 or more in at least 2 runs
CDC25B-CDK2 inh: primary biochemical HTRF screen for blockers of M-phase inducer phosphatase 2 binding to CDK2/cyclin A; P30305+P24941; HTRF CDC25B-CDK2/CyclinA binding, anti-His/anti-Flag; stronger effect = higher value; z-score (no concentration beside the values); 94,000 tested, 0.72% active; AID 1259370, 2018; in the data active = z-score above about 3.2
* = called active by the depositor; x = no result given; ! = a repeat was not active.

SMILES	TAR Tat displ	CDC25B-CDK2 inh
Clc1ccc(OCCn2c(/C=C/c3ccco3)nc3ccccc32)cc1	-5.79	0.11
CC(C)(C)c1ccc(S(=O)(=O)c2cc3cc(Br)ccc3oc2=O)cc1	x	-0.99
Cc1ccsc1-c1nc(CSCC(=O)N2CCN(c3ccccc3F)CC2)c(C)o1	x	-0.58
Oc1ccc2ccccc2c1C1Nc2cccc3cccc(c23)N1	14.8*	-1.01
COc1cc(-c2oc3cc(O)cc(O)c3c(=O)c2OC[C@@H]2OC(O[C@@H]3O[C@@H](C)[C@H](O)[C@@H](O)[C@H]3O)[C@@H](O)[C@H](O)[C@@H]2O)ccc1O (stereo partly drawn)	4.95	x
COc1ccc(S(=O)(=O)N(C(=O)c2ccco2)c2cc3sc(=O)oc3c3ccccc23)cc1	1.8	16.4*
COc1cccc(C2CC(=O)N3CN(CCCc4ccccc4)CSC3=C2C#N)c1 (stereo not drawn)	1.35	4.95*
CCOc1ccc(CN=C2NS(=O)(=O)C(c3ccc(Cl)cc3)=C2C)cc1	-0.06	-6.46
CN(C)CCNc1nc(N2CCCC2)c2cnn(C)c2n1	0.5	x
CC1CC(C)CN(CCCNc2ncnc3onc(-c4ccc(F)cc4)c23)C1 (stereo not drawn)	-0.68	x
O=C(Nc1nnc(SCc2nc3ccccc3[nH]c2=O)s1)c1ccccc1Br	-4.38	x
C=CCSc1nc2c(c(=O)[nH]1)C(c1cc(F)cc(F)c1)CC(=O)N2 (stereo not drawn)	-0.27	-1.42
CCOc1ccc(CCNc2nc3ccc(Cl)cc3n3cnnc23)cc1OCC	0.73	-1.75
Cc1c(C(=O)Nc2cc(F)ccc2F)sc2nc3n(c(=O)c12)CCCC3	0.51	x
CC1O[C@@H](Oc2c(-c3ccc(O)c(O)c3)oc3cc(O)cc(O)c3c2=O)[C@H](O)[C@H](O)[C@H]1O (stereo partly drawn)	2.79	x
Cn1c(=O)c2c(SCC(=O)N3CCc4ccccc43)nc(-c3cccs3)nc2n(C)c1=O	x	-1.65
O=c1c(O)c(-c2ccccc2O)oc2cc(O)cc(O)c12	2.47	x
COC(=O)c1cc(S(=O)(=O)N2c3ccccc3CC2C)c[nH]1 (stereo not drawn)	21.6*	x
CC(Nc1nc(N2CCOCC2)nc2ccccc12)C12CC3CC(CC(C3)C1)C2 (stereo not drawn)	x	0.23
COC(=O)c1[nH]c2sc3c(c2c1-n1cccc1)CCCC3	1.59	13.2*
CC1CSc2ccc(S(=O)(=O)N3CCN(c4cccc(Cl)c4)CC3)cc2NC1=O (stereo not drawn)	0.72	x
CCC(CC)C(=O)Nc1ccccc1SCc1cc(=O)n2c(ncn2C(C)C)n1	-0.49	-2.92
N#CC1=C2SCN(Cc3ccccc3)CN2C(=O)CC1c1cccs1 (stereo not drawn)	-0.52	5.21*
Cc1cccc(-c2nc3sc(C)cc3c(=O)o2)c1	1.3	7.59*
O=C(Cc1ccc(NC(=O)N2CCSc3ncccc32)cc1)Nc1ccc(Br)cc1	0.53	16.1*
SMILES	TAR Tat displ	CDC25B-CDK2 inh
Cn1c(=O)c2c(SCC(=O)NC3CCCCC3)nc(C3CC3)nc2n(C)c1=O	0.29	x
O=C(Nc1ccc(S(=O)(=O)Nc2ncccn2)cc1)c1nn(-c2ccccc2)ccc1=O	0.19	-1.15
COc1cccc(NS(=O)(=O)c2cn(C)cn2)c1	1.08	x
O=C(Cn1cnc(S(=O)(=O)N2CCOCC2)c1)Nc1cccnc1	-0.87	x
CC(C)=CCC/C(C)=C/CC/C(C)=C/CC/C(C)=C/CC/C(C)=C/CC/C(C)=C/CC/C(C)=C/CC/C(C)=C/CC/C(C)=C/CO	31.6*	x
CCCCNc1ncnc2sc(C(=O)O)c(C)c12	0.95	x
COc1ccc(NS(=O)(=O)c2ccc(NS(=O)(=O)c3ccc(Cl)cc3)cc2)cc1	-0.37	0.47
Cc1ccc(-n2ncc3c(N(C)C)ncnc32)cc1	2.08	x
Cc1ccsc1C(=O)Nc1ccc2[nH]c(=O)sc2c1	1.82	x
Cc1nc2ccccn2c(=O)c1Cc1nnc(SCC(=O)Nc2ccc(Cl)cc2)n1C	-0.6	-0.52
Clc1ccc(Cc2nnc3sc(/C=C/c4ccco4)nn23)cc1	19.1*	4.16*
Cc1nc2nc(-c3ccccc3)cc(=O)n2[nH]1	0.51	-1.55
O=S(=O)(c1ccc(Oc2ccc(S(=O)(=O)N3CCCCC3)cc2)cc1)N1CCCCC1	-0.12	-2.55
Cc1ccc(C)n1-c1cc(C(=O)O)cc(C(=O)O)c1	17.3*	0.35
COc1ccc2ccccc2c1C1CC(=O)N2CN(Cc3ccccc3)CSC2=C1C#N (stereo not drawn)	1.59	5.38*
COc1ccc(OC)c(C2/C(=C(\O)c3ccccc3)C(=O)C(=O)N2c2cccnc2)c1 (stereo not drawn)	1.93	-3.82
Cc1ccc(NC(=O)c2nccnc2C(=O)O)cc1	x	-0.79
O=C(O)c1ccc2c(c1)C(=O)N(c1ccc(C(=O)O)c(Cl)c1)C2=O	x	0.13
O=c1[nH]c2ccc(NCc3cc(Br)ccc3OCc3ccccc3)cc2[nH]1	-3.08	13*
COC(=O)c1cnc(N2CCC(N3CCCCC3)CC2)c2ccccc12	0.75	x
COc1ccc(C(=O)Cn2c3ccccc3n3nc(-c4ccco4)nc23)cc1OC	0.31	-1.21
CSc1ccc(C2CC(=O)N3CN(c4cccc(C)c4)CSC3=C2C#N)cc1 (stereo not drawn)	-2.59	8.47*
Cc1[nH]c2ccccc2c1SCC(=O)NNC(=O)Nc1cccc(Cl)c1	x	14.3*
CCOC(=O)C(=O)CC(=O)c1ccc2c(c1)OCCO2	0.61	0.5
COC(=O)c1sccc1NC(=O)Cc1cccs1	x	-1.32
SMILES	TAR Tat displ	CDC25B-CDK2 inh
Cn1c(=O)n(Cc2ccccc2F)c(=O)c2c1nc1n2CCN1Cc1ccco1	4.65*	x
O=c1cc(CSc2ccc(Cl)cc2)nc2sc3c(n12)CCCC3	-0.91	-1.79
CN1c2ccccc2-c2nc(SCC(=O)Nc3ccc(Br)cc3)ncc2S1(=O)=O	1.05	x
CCCNc1nc(NCc2ccccc2)c2cnn(C)c2n1	-0.61	x
CC1Cc2ccccc2N1C(=O)Cn1c(=O)oc2cc(S(=O)(=O)N3CCOCC3)ccc21 (stereo not drawn)	x	-1.42
CCN(CC)S(=O)(=O)N1CCCC(C(=O)NC2CCCCC2)C1 (stereo not drawn)	-0.16	x
CCN(CC)CC(C)CNC(=O)c1c(O)nc2cc(C)ccn2c1=O (stereo not drawn)	0.48	-1.17
Cc1ccccc1-c1nc(SCc2cc(=O)n3c(C)csc3n2)n[nH]1	0.91	x
COc1cc(C2CC(c3c(O)n(C)c(=O)n(C)c3=O)=Nc3ccccc3S2)ccc1O (stereo not drawn)	1.21	-1.71
O=C(O)c1cc(N(Cc2ccccc2O)Cc2cc(O)ccc2O)ccc1O	34.4*	x
CCSc1nc2ccc(NC(=O)c3sc4nc(-c5ccncc5)ccc4c3N)cc2s1	1.6	-0.72
Cc1c(C(=O)C(=O)Nc2ccc(Br)cc2)c2ccccc2n1C	x	-2.03
O=c1oc2c(O)c(O)cc3c(=O)oc4c(O)c(O)cc1c4c23	30.6*!	x
Cc1c(C(=O)O)sc2ncnc(NCCC(C)C)c12	10.1*	x
CCN(CC)CCCNC(=O)Cn1cnc2c(nc3n2CCCCC3)c1=O	0.44	-0.78
O=C1c2cc(O)cc(O)c2OC[C@@H]1c1ccc(O)c(O)c1	22.7*	x
Cn1c(SCc2ccccc2F)nc(=O)c2c1NC(=O)CC2c1cc(F)cc(F)c1 (stereo not drawn)	1.14	-0.33
